# Laboratory results reported in PMC7862700, “An all-to-all approach to the identification of sequence-specific readers for epigenetic DNA modifications on cytosine”.
# Assays:
# Assay in all cases: DAPPL (digital affinity profiling via proximity ligation, sequencing); 10 mM Tris-HCl pH 7.5, 50 mM NaCl, 1 mM DTT, 4% glycerol, room temperature, 30 min; GST-TFs on glutathione beads, 16-mer random dsDNA library, 0.1% formaldehyde crosslink after washing; high values mean tight binding
# Conditions in all cases: protein: recombinant; tags: N-terminal GST; dsDNA, one strand shown
# SPI1 = SPI1 (Homo sapiens, UniProt P17947 1-270)
# Outline: (§1)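 Binding signal is defined as a hexamer's read frequency for one factor over its frequency for the tag-only sample. To obtain reads, GST-fused human transcription factors were expressed in yeast, captured on glutathione beads, barcoded with DNA and pooled with that sample. Pools met 200 nmole of a 16-mer random double-stranded DNA library in Tris/NaCl/DTT/glycerol buffer for 30 min at room temperature before washing, 0.1% formaldehyde crosslinking, proximity ligation (BsaI/T4 ligase, 1 h, 37 °C), PCR and Illumina NextSeq500 sequencing.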
# FEV = biological target: T1, FEV (Homo sapiens, UniProt Q99581 1-238)
# T1 sequence: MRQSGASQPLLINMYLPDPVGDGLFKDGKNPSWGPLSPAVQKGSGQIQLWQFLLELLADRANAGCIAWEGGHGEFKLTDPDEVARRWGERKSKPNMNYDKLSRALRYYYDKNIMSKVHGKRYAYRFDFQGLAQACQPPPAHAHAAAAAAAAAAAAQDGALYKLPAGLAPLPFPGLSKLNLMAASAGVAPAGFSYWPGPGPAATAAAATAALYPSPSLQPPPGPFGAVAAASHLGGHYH
# Outline: as §1
# ETV5 = ETV5 (Homo sapiens, UniProt P41161 1-510)
# Outline: as §1
# ELF5 = biological target: T2, ELF5 (Homo sapiens, UniProt Q9UKW6-2 1-255)
# T2 sequence: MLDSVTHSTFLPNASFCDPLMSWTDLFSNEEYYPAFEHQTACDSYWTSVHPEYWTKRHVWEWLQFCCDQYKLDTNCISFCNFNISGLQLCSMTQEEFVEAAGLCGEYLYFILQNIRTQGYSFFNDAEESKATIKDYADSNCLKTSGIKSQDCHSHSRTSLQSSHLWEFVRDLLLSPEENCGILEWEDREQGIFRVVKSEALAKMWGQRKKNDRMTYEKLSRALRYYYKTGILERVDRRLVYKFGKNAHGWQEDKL
# Outline: as §1
# SPDEF = biological target: T3, SPDEF (Homo sapiens, UniProt O95238 1-335)
# T3 sequence: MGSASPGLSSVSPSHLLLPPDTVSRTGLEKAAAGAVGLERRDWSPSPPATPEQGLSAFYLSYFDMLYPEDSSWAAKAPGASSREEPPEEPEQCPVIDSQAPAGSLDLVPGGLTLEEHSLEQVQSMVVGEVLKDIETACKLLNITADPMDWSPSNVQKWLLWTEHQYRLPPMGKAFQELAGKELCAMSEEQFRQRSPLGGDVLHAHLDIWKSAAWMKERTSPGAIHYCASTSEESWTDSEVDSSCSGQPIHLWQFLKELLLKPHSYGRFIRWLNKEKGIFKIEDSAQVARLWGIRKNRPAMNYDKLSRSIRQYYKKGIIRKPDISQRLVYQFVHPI
# Outline: as §1
# CRX = CRX (Homo sapiens, UniProt O43186 1-299)
# Outline: as §1
# CRX, sequence (O43186 whole entry): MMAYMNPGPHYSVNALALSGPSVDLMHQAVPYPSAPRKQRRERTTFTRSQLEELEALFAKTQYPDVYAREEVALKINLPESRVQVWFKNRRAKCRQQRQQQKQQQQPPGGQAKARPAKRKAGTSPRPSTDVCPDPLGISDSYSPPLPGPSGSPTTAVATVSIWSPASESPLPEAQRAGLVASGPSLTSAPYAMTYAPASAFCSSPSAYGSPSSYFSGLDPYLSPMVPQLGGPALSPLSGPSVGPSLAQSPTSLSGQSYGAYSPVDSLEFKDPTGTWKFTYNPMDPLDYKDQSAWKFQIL
# ETV5, sequence (P41161 whole entry): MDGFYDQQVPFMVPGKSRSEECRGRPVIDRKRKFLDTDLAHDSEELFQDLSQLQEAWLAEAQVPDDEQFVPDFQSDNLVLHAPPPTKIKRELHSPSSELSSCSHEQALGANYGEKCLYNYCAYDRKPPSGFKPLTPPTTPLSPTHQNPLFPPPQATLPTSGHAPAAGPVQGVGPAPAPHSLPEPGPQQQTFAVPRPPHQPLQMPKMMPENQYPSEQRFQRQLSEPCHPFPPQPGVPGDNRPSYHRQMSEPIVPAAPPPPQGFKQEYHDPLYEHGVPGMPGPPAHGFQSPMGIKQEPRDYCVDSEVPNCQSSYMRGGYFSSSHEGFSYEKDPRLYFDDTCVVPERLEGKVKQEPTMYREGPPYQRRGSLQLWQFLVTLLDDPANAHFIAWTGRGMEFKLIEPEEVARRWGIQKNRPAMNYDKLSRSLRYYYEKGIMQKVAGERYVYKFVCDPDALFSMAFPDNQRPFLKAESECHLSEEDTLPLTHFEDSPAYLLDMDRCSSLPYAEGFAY
sequence,measurement,setting,value
CCACCG,binding signal,SPI1,"1.04 fold enrichment (6-mer frequency, TF over GST control)"
same,binding signal,FEV,"1.26 fold enrichment (6-mer frequency, TF over GST control)"
same,binding signal,ETV5,"1 fold enrichment (6-mer frequency, TF over GST control)"
same,binding signal,ELF5,"1.02 fold enrichment (6-mer frequency, TF over GST control)"
TGGTCG,binding signal,ETV5,"1.06 fold enrichment (6-mer frequency, TF over GST control)"
ATAGGG,binding signal,SPI1,"1.19 fold enrichment (6-mer frequency, TF over GST control)"
same,binding signal,ETV5,"1.03 fold enrichment (6-mer frequency, TF over GST control)"
same,binding signal,SPDEF,"1.01 fold enrichment (6-mer frequency, TF over GST control)"
same,binding signal,ELF5,"1.02 fold enrichment (6-mer frequency, TF over GST control)"
AGCGTC,binding signal,SPI1,"1.06 fold enrichment (6-mer frequency, TF over GST control)"
same,binding signal,FEV,"1.04 fold enrichment (6-mer frequency, TF over GST control)"
same,binding signal,ETV5,"1.04 fold enrichment (6-mer frequency, TF over GST control)"
same,binding signal,SPDEF,"1.08 fold enrichment (6-mer frequency, TF over GST control)"
same,binding signal,ELF5,"1.04 fold enrichment (6-mer frequency, TF over GST control)"
ATCCGT,binding signal,FEV,"1.1 fold enrichment (6-mer frequency, TF over GST control)"
same,binding signal,ETV5,"1.05 fold enrichment (6-mer frequency, TF over GST control)"
same,binding signal,CRX,"1.08 fold enrichment (6-mer frequency, TF over GST control)"
same,binding signal,SPDEF,"1.41 fold enrichment (6-mer frequency, TF over GST control)"
same,binding signal,ELF5,"1.17 fold enrichment (6-mer frequency, TF over GST control)"
GACCGG,binding signal,FEV,"2.09 fold enrichment (6-mer frequency, TF over GST control)"
same,binding signal,ETV5,"1.12 fold enrichment (6-mer frequency, TF over GST control)"
same,binding signal,SPDEF,"1.19 fold enrichment (6-mer frequency, TF over GST control)"
same,binding signal,ELF5,"1.08 fold enrichment (6-mer frequency, TF over GST control)"
TATGAG,binding signal,ETV5,"1.02 fold enrichment (6-mer frequency, TF over GST control)"
same,binding signal,CRX,"1.1 fold enrichment (6-mer frequency, TF over GST control)"
same,binding signal,SPDEF,"1.01 fold enrichment (6-mer frequency, TF over GST control)"
CATAGT,binding signal,ETV5,"1.01 fold enrichment (6-mer frequency, TF over GST control)"
same,binding signal,ELF5,"1 fold enrichment (6-mer frequency, TF over GST control)"
GTCCGG,binding signal,FEV,"1.15 fold enrichment (6-mer frequency, TF over GST control)"
same,binding signal,ETV5,"1.01 fold enrichment (6-mer frequency, TF over GST control)"
same,binding signal,SPDEF,"1.18 fold enrichment (6-mer frequency, TF over GST control)"
same,binding signal,ELF5,"1.06 fold enrichment (6-mer frequency, TF over GST control)"
AACGCA,binding signal,SPI1,"1.06 fold enrichment (6-mer frequency, TF over GST control)"
same,binding signal,FEV,"1.11 fold enrichment (6-mer frequency, TF over GST control)"
same,binding signal,ETV5,"1.09 fold enrichment (6-mer frequency, TF over GST control)"
same,binding signal,SPDEF,"1.05 fold enrichment (6-mer frequency, TF over GST control)"
same,binding signal,ELF5,"1.04 fold enrichment (6-mer frequency, TF over GST control)"
CGACGG,binding signal,ETV5,"1 fold enrichment (6-mer frequency, TF over GST control)"
TGAAGC,binding signal,ETV5,"1.01 fold enrichment (6-mer frequency, TF over GST control)"
CATAGC,binding signal,ETV5,"1.01 fold enrichment (6-mer frequency, TF over GST control)"
GTGCCT,binding signal,SPI1,"1.15 fold enrichment (6-mer frequency, TF over GST control)"
same,binding signal,ETV5,"1.07 fold enrichment (6-mer frequency, TF over GST control)"
same,binding signal,SPDEF,"1.02 fold enrichment (6-mer frequency, TF over GST control)"
CGGCAA,binding signal,ETV5,"1.02 fold enrichment (6-mer frequency, TF over GST control)"
GGCAAT,binding signal,ETV5,"1 fold enrichment (6-mer frequency, TF over GST control)"
GGACTT,binding signal,SPI1,"1.2 fold enrichment (6-mer frequency, TF over GST control)"
same,binding signal,FEV,"1.4 fold enrichment (6-mer frequency, TF over GST control)"
same,binding signal,ETV5,"1.15 fold enrichment (6-mer frequency, TF over GST control)"
same,binding signal,CRX,"1.08 fold enrichment (6-mer frequency, TF over GST control)"
same,binding signal,SPDEF,"1.08 fold enrichment (6-mer frequency, TF over GST control)"
same,binding signal,ELF5,"1.24 fold enrichment (6-mer frequency, TF over GST control)"
GCCCGG,binding signal,FEV,"1.04 fold enrichment (6-mer frequency, TF over GST control)"
same,binding signal,ETV5,"1.01 fold enrichment (6-mer frequency, TF over GST control)"
same,binding signal,SPDEF,"1.06 fold enrichment (6-mer frequency, TF over GST control)"
same,binding signal,ELF5,"1.05 fold enrichment (6-mer frequency, TF over GST control)"
AGTTAC,binding signal,ETV5,"1.05 fold enrichment (6-mer frequency, TF over GST control)"
GCGTAT,binding signal,ETV5,"1.05 fold enrichment (6-mer frequency, TF over GST control)"
ATAGGC,binding signal,FEV,"1.07 fold enrichment (6-mer frequency, TF over GST control)"
same,binding signal,ETV5,"1.1 fold enrichment (6-mer frequency, TF over GST control)"
same,binding signal,CRX,"1.14 fold enrichment (6-mer frequency, TF over GST control)"
AACTGT,binding signal,ETV5,"1 fold enrichment (6-mer frequency, TF over GST control)"
GGATAC,binding signal,ETV5,"1.01 fold enrichment (6-mer frequency, TF over GST control)"
same,binding signal,SPDEF,"1.43 fold enrichment (6-mer frequency, TF over GST control)"
same,binding signal,ELF5,"1.02 fold enrichment (6-mer frequency, TF over GST control)"
GTTGGT,binding signal,SPI1,"1.02 fold enrichment (6-mer frequency, TF over GST control)"
same,binding signal,ETV5,"1.01 fold enrichment (6-mer frequency, TF over GST control)"
GGGTAT,binding signal,ETV5,"1.02 fold enrichment (6-mer frequency, TF over GST control)"
CTGTAG,binding signal,ETV5,"1.02 fold enrichment (6-mer frequency, TF over GST control)"
same,binding signal,SPDEF,"1.03 fold enrichment (6-mer frequency, TF over GST control)"
same,binding signal,ELF5,"1.01 fold enrichment (6-mer frequency, TF over GST control)"
TAGGCC,binding signal,FEV,"1.05 fold enrichment (6-mer frequency, TF over GST control)"
same,binding signal,ETV5,"1.05 fold enrichment (6-mer frequency, TF over GST control)"
same,binding signal,CRX,"1.21 fold enrichment (6-mer frequency, TF over GST control)"
GTGCCC,binding signal,SPI1,"1.07 fold enrichment (6-mer frequency, TF over GST control)"
same,binding signal,FEV,"1 fold enrichment (6-mer frequency, TF over GST control)"
same,binding signal,ETV5,"1.08 fold enrichment (6-mer frequency, TF over GST control)"
AGCGGC,binding signal,ETV5,"1.03 fold enrichment (6-mer frequency, TF over GST control)"
GAAACC,binding signal,FEV,"1.08 fold enrichment (6-mer frequency, TF over GST control)"
same,binding signal,ETV5,"1.05 fold enrichment (6-mer frequency, TF over GST control)"
same,binding signal,ELF5,"1.03 fold enrichment (6-mer frequency, TF over GST control)"
CGAGGT,binding signal,ETV5,"1.01 fold enrichment (6-mer frequency, TF over GST control)"
AAACAG,binding signal,SPI1,"1.13 fold enrichment (6-mer frequency, TF over GST control)"
same,binding signal,ETV5,"1.07 fold enrichment (6-mer frequency, TF over GST control)"
same,binding signal,ELF5,"1.03 fold enrichment (6-mer frequency, TF over GST control)"
AGTACC,binding signal,SPI1,"1.03 fold enrichment (6-mer frequency, TF over GST control)"
same,binding signal,ETV5,"1.04 fold enrichment (6-mer frequency, TF over GST control)"
same,binding signal,SPDEF,"1.01 fold enrichment (6-mer frequency, TF over GST control)"
same,binding signal,ELF5,"1.02 fold enrichment (6-mer frequency, TF over GST control)"
